Sampled rows, rich in hits. Any-hit rate of the full collection: about 3.5%.
MITF primary: MITF inhibitors, primary screen, biochemical, AlphaScreen, human; inhibition, % at 2.6 µM; AlphaScreen MITF homodimerization, bead proximity signal; 0.91% of 650,000 active; Microphthalmia-associated transcription factor (Homo sapiens), O75030; in the data active means inhibition above about 50%
Target sequence (O75030 whole entry, looked up): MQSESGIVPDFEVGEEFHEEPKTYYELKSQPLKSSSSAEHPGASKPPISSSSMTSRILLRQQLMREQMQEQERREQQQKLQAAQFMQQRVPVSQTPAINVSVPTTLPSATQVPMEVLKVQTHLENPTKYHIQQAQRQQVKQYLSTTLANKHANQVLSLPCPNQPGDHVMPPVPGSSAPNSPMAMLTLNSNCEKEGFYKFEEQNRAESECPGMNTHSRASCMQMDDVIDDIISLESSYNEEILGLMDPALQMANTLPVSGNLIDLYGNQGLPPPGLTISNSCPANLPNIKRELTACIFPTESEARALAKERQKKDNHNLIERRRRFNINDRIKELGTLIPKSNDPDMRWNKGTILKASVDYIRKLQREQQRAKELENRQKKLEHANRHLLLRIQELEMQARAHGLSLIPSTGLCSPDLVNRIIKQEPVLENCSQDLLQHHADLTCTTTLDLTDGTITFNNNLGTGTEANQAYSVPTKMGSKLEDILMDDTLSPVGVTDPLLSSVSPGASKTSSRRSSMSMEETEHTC
TEAD-YAP block: TEAD-YAP interaction inhibition, primary screen, TEAD-YAP interaction inhibitor project, luminescence, HEK-TIYL cells; TEAD-Gal4/YAP UAS-luciferase luminescence; inhibition, % at 9.12 µM; 1.4% of 640,000 active; AID 1259422, 2018; in the data active means inhibition above about 32%
FBW7 act: FBW7 E3 ligase activators, primary screen, biochemical, AlphaScreen, human; AlphaScreen FBW7–phospho-cyclin E peptide binding, activator screen; F-box/WD repeat-containing protein 7 (Homo sapiens), Q969H0; 0.13% of 650,000 active; AID 1259310, 2017; normalized activity (activation), % at 26.1 µM; in the data active means normalized activity above about 1.9%;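 further: purified mutant Fbw7 with reduced substrate affinity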
GPR151 activ: activators of human GPR151, primary screen, cell-based, PathHunter beta-arrestin, luminescence. PathHunter beta-arrestin GPR151 cells. activation, % at 11.2 µM. 1% of 650,000 active; in the data active means activation above about 4.9%
Hits are given with their value; - = inactive.

SMILES	MITF primary	TEAD-YAP block	FBW7 act	GPR151 activ
CC(=O)Nc1cccc(-c2nc(-c3ccccc3)nc3ccccc23)c1	-	-	1.9	-
N#C/C(=C\c1ccco1)C(=O)Nc1ccccc1F	-	-	2.1	-
COc1ccc(CCn2c(C)c(C(C)=O)c3cc(OC(=O)c4cccc(Cl)c4)ccc32)cc1OC	-	-	-	-
CC(C)(C)c1ccc2c(c1)NC(=O)CO2	-	35	-	-
Cc1ccc(NC(=O)c2cc([N+](=O)[O-])cc(Cl)c2O)c(C)c1	-	52.9	-	-
O=C(NC1CC1)c1ccc(-c2nc(NCCCN3CCCC3=O)c3ncn(-c4ccsc4)c3n2)cc1	-	42	-	-
Clc1nc(Nc2ccc3c(c2)OCO3)c2ncn(-c3ccccc3)c2n1	-	-	-	-
Cc1cccc(C(C#N)c2cc(C)nc3ncnn23)c1 (centres undefined)	-	-	2.1	-
N#CC1=C(N)OC2=C(CCC/C2=C/c2ccoc2)C1c1ccoc1 (centres undefined)	58	-	-	-
CCCCNc1nc2cc(OC)c(OC)cc2c2nc(-c3cccnc3)nn12	-	-	-	-
CCn1c(=N)c(C(=O)NCCOC)cc2c(=O)n3cccc(C)c3nc21	-	-	-	-
O=C1c2cccc3c(Br)ccc(c23)C(=O)N1O	-	-	-	-
CCN(CC)S(=O)(=O)c1cc(C(=O)Nc2ccc(Br)cc2)ccc1OC	-	47	-	-
CCOC(=O)c1ccc2c(c1)[C@@H]1C=CC[C@@H]1[C@H](C(=O)OCC)N2	-	-	-	-
CC(C)N(CCNc1nc(Nc2ccc(N3CCOCC3)cc2)nc2c1ncn2-c1ccsc1)C(C)C	-	38.9	-	-
COC(=O)c1ccc(Nc2nc3ccccc3n3c(C)nnc23)cc1	-	-	-	-
COc1ccc(C(=O)Nn2c(SCc3ccc([N+](=O)[O-])cc3)nc3ccccc3c2=O)cc1	-	49	-	-
COc1ccc(/C=C2\C=C(c3ccccc3)N(c3ccccc3Br)C2=O)cc1	-	-	-	-
CN=c1scc(-c2cccs2)n1/N=C/c1ccc[nH]1	-	87.4	-	-
CCCC[n+]1ccc(/C=C2\C=Cc3ccccc3N2CC)c2cc(C)ccc21	72	92	-	-
COc1ccc(CNC(=O)c2[nH]c(C)c(C(=O)NC3CCCCC3)c2C)cc1	-	-	-	-
C/C(=N\NC(N)=O)c1ccc([N+](=O)[O-])cc1	-	-	-	-
Cc1c(C(=O)OCCOc2ccccc2)[nH]c2c1C(=O)CCC2	-	43	-	-
Fc1ccc(N=c2oc3ccccc3cc2-c2nc3ccccc3[nH]2)cc1	-	-	-	-
COC(=O)c1c(N2C(N)=C(C#N)C(c3ccccc3)C3=C2CCCC3=O)sc2c1CCCC2 (centres undefined)	-	54.4	-	-
SMILES	MITF primary	TEAD-YAP block	FBW7 act	GPR151 activ
CCOc1ccc(-c2nn3c(COc4ccccc4)nnc3s2)cc1	-	-	-	-
CN(C)CCNC(=O)c1cccc(-c2cnn3c(NCc4cccs4)ccnc23)c1	-	93	-	-
CCN(CC)c1nc(Nc2ccc(N3CCOCC3)cc2)nc(N2CCCC2CO)n1 (centres undefined)	-	-	-	-
O=C1NC2(CCN(C(=O)c3csc4c3CCCC4)CC2)Nc2ccccc21	-	40	-	-
Cc1ccc(C(=O)Nc2sc3c(c2C(=O)O)CCCC3)o1	-	40	-	-
Cc1ccc(-n2ncc3c(N4CCOCC4)ncnc32)cc1Cl	-	92.4	-	-
CCN1C(=O)/C(=C\c2cc(C)n(-c3ccccc3F)c2C)C(C(=O)OC)=C1C	-	38	-	-
O=C(NCCc1nc(-c2ccncc2)n[nH]1)C1(c2cccc(F)c2)CCCC1	-	-	-	-
COCCNC(=O)c1ccc(N2CC3CC(C2)c2cccc(=O)n2C3)c(NC(=O)Cc2c(F)cccc2Cl)c1 (centres undefined)	-	-	-	-
CCc1ccc(OCC(=O)Nc2nccs2)cc1	-	86	-	-
CC1CCCN(c2cc(NCC(=O)O)c3c4c(onc24)-c2ccccc2C3=O)C1 (centres undefined)	59	67	-	-
Cc1cccc(NS(=O)(=O)c2cc(C(=O)N3CCC(C(N)=O)CC3)ccc2Cl)c1C	-	-	-	-
S=c1n(CN2CCCC2)nc2c(Cl)cc(Cl)cn12	-	-	-	-
COCCN(C(=O)CCC(=O)NCCc1ccccc1)C1CCN(C)CC1	-	-	-	-
COc1cc(NC(=O)c2ccc3nc(Nc4ccccn4)sc3c2)cc(OC)c1OC	-	32	-	-
Cc1sc2ncnc(N/N=C/c3cccc([N+](=O)[O-])c3)c2c1C	-	-	-	-
CC(C)=CCCC1(C)Oc2ccccc2C2OC(C)CCC21 (centres undefined)	-	-	-	-
CC(C)(C)C1(O)CC(C(F)(F)F)=NN1C(=O)c1cccc([N+](=O)[O-])c1 (centres undefined)	-	-	-	-
Cc1nc2ccccc2n1Cc1nnc(-c2ccccc2)o1	-	39.8	-	-
CCOC(=O)C1=CN(Cc2ccc(OC)cc2)C=C(C(=O)OCC)C1c1ccccc1OCc1ccccc1	-	-	2.2	-
COc1ccc(C(=O)Nc2cccc3ccccc23)cc1OC	-	-	-	-
CC(C)CC(=O)Nc1ccnn1C1CCN(Cc2ccc3c(c2)CCO3)CC1	-	-	-	-
CCNC(=O)N1CCCC(N2CCN(Cc3ccc4c(c3)OCO4)CC2)C1 (centres undefined)	-	-	-	-
O=S(=O)(NC1c2cccc3cccc(c23)C1N1CCN(C(=S)Nc2ccccc2)CC1)c1ccc(Cl)cc1 (centres undefined)	-	-	2.4	-
COc1cc(C(=O)/C=C/Nc2ccc(C)cc2O)cc(OC)c1OC	-	49	-	-
SMILES	MITF primary	TEAD-YAP block	FBW7 act	GPR151 activ
Cc1ccc(NC(=S)N(Cc2ccccc2)Cc2cccs2)cc1Cl	-	36	-	-
COc1ccc(/C=C2\C=C(c3ccccc3)N(c3ccc(O)cc3)C2=O)cc1	-	49	-	-
c1ccc2[nH]c(CNc3nc(N4CCN(Cc5ccc6c(c5)OCO6)CC4)nc4c3ncn4C3CCCCC3)nc2c1	-	41	-	-
CSc1ccc(NC(=O)NCCN2CCN(c3cccc(Cl)c3)CC2)cc1	-	-	4.4	-
CC(C)(C)C(=O)CNC(=O)c1ccncc1	-	57	-	-
O=C(O)/C=C/c1ccc2ccccc2n1	-	-	-	-
O=C1N[C@@H](C(=O)Nc2ccc(-c3cn[nH]c3)cc2)Cc2ccccc21	-	-	-	-
COc1ccc(C2NC(C(=O)O)C3C(=O)N(c4ccc(F)cc4)C(=O)C23)c(OC)c1OC (centres undefined)	-	-	-	-
Cc1ccc(-n2nnc3c(=O)n(CC(=O)NCc4ccc(F)cc4)cnc32)cc1	-	-	-	-
